Results from PubChem BioAssay AID1159580 (chemical genetic matrix, 2015).
Out of some 5,500 compounds screened, about 2,000 (36%) were called active. About 18% were inconclusive and are not listed. Rule as the data show it: active = normalized growth mostly below about 0.91 (no sharp cut-off); inconclusive = no clear call, values can overlap the other calls; inactive = mostly above about 0.92. Some of the results follow.

Assay: chemical genetic growth profiling, strain panel (AID 1159580);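 also: tested at 20 µM; growth read once vehicle control cultures reached saturation at 30 °C; 1 = growth at the plate median or of vehicle wells; lower values mean less growth of the strain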
Details: growth OD
[1] = S. cerevisiae deletion strains, locus YAL013W, strain DEP1, active compounds read low
[2] = S. cerevisiae deletion strains, locus YDR150W, strain NUM1, active compounds read low
[3] = S. cerevisiae deletion strains, locus YGR078C, strain PAC10, active compounds read low
[4] = S. cerevisiae deletion strains, locus YJR075W, strain HOC1, active compounds read low
[5] = S. cerevisiae deletion strains, locus YMR307W, strain GAS1, active compounds read low
[6] = S. cerevisiae deletion strains, locus YNL128W, strain TEP1, active compounds read low
[7] = S. cerevisiae deletion strains, locus YNL322C, strain KRE1, active compounds read low
[8] = S. cerevisiae deletion strains, locus YPL055C, strain LGE1, active compounds read low
[9] = S. cerevisiae deletion strains, locus YPL241C, strain CIN2, active compounds read low
[10] = S. cerevisiae deletion strains, locus YAL040C, strain CLN3, active compounds read low
[11] = S. cerevisiae deletion strains, locus YCL061C, strain MRC1 (second series), active compounds read low
[12] = S. cerevisiae deletion strains, locus YDR363W, strain ESC2, active compounds read low
[13] = S. cerevisiae deletion strains, locus YER002W, strain NOP16, active compounds read low
[14] = S. cerevisiae deletion strains, locus YNL175C, strain NOP13, active compounds read low
[15] = S. cerevisiae deletion strains, locus YNL197C, strain WHI3, active compounds read low
[16] = S. cerevisiae deletion strains, locus YNL224C, strain SQS1, active compounds read low
[17] = S. cerevisiae deletion strains, locus YOR083W, strain WHI5 (second series), active compounds read low

Measured: normalized growth

CC(N)Cc1ccc(O)cc1 (centres undefined)
inactive: [1] 1.01 | S. cerevisiae deletion strains, locus YBR021W, strain FUR4, active compounds read low 1.04 | S. cerevisiae deletion strains, locus YBR229C, strain ROT2, active compounds read low 1.01 | S. cerevisiae deletion strains, locus YCL029C, strain bik1, active compounds read low 1.02 | S. cerevisiae deletion strains, locus YDL035C, strain GPR1, active compounds read low 1.02 | S. cerevisiae deletion strains, locus YDL074C, strain BRE1, active compounds read low 1 | S. cerevisiae deletion strains, locus YDL101C, strain DUN1, active compounds read low 1.02 | S. cerevisiae deletion strains, locus YDL134C, strain PPH21, active compounds read low 1.01 | S. cerevisiae deletion strains, locus YDL185W, strain tfp1, active compounds read low 1.01 | S. cerevisiae deletion strains, locus YDL192W, strain arf1, active compounds read low 1.03 | S. cerevisiae deletion strains, locus YDR101C, strain arx1, active compounds read low 1.01 | [2] 1.01 | S. cerevisiae deletion strains, locus YDR162C, strain NBP2, active compounds read low 1 | S. cerevisiae deletion strains, locus YDR318W, strain mcm21, active compounds read low 1.03 | S. cerevisiae deletion strains, locus YDR388W, active compounds read low 1.02 | S. cerevisiae deletion strains, locus YDR502C, strain sam2, active compounds read low 1.01 | S. cerevisiae deletion strains, locus YEL061C, strain CIN8, active compounds read low 1.02 | S. cerevisiae deletion strains, locus YER110C, active compounds read low 1.02 | S. cerevisiae deletion strains, locus YER155C, strain BEM2, active compounds read low 1 | S. cerevisiae deletion strains, locus YER167W, strain BCK2, active compounds read low 1.03 | S. cerevisiae deletion strains, locus YGL078C, strain dbp3, active compounds read low 1.02 | S. cerevisiae deletion strains, locus YGL086W, strain mad1, active compounds read low 1.02 | S. cerevisiae deletion strains, locus YGL248W, strain PDE1, active compounds read low 1.02 | [3] 1.01 | S. cerevisiae deletion strains, locus YGR135W, strain pre9, active compounds read low 1 | S. cerevisiae deletion strains, locus YGR229C, strain SMI1, active compounds read low 1.01 | S. cerevisiae deletion strains, locus YGR252W, strain gcn5, active compounds read low 1.04 | S. cerevisiae deletion strains, locus YHR030C, strain SLT2, active compounds read low 1.01 | S. cerevisiae deletion strains, locus YHR079C, strain IRE1 (second series), active compounds read low 1.03 | S. cerevisiae deletion strains, locus YHR094C, strain hxt1, active compounds read low 1.01 | S. cerevisiae deletion strains, locus YHR129C, strain ARP1, active compounds read low 1.03 | S. cerevisiae deletion strains, locus YHR200W, strain rpn10, active compounds read low 1.01 | S. cerevisiae deletion strains, locus YIL066C, strain RNR3, active compounds read low 1.01 | S. cerevisiae deletion strains, locus YIL073C, strain SPO22, active compounds read low 1.07 | S. cerevisiae deletion strains, locus YIL125W, strain kgd1, active compounds read low 1.02 | S. cerevisiae deletion strains, locus YIR030C, strain dcg1, active compounds read low 1.02 | S. cerevisiae deletion strains, locus YJL095W, strain BCK1, active compounds read low 1.02 | S. cerevisiae deletion strains, locus YJL134W, strain LCB3, active compounds read low 1.01 | S. cerevisiae deletion strains, locus YJL168C, strain set2, active compounds read low 1.01 | S. cerevisiae deletion strains, locus YJL187C, strain SWE1 (second series), active compounds read low 1.02 | S. cerevisiae deletion strains, locus YJR043C, strain POL32, active compounds read low 1.06 | [4] 1.02 | S. cerevisiae deletion strains, locus YKL009W, strain mrt4, active compounds read low 1.04 | S. cerevisiae deletion strains, locus YKL068W, active compounds read low 1.01 | S. cerevisiae deletion strains, locus YKL085W, strain MDH1 (second series), active compounds read low 1.02 | S. cerevisiae deletion strains, locus YKL085W, strain MDH1, active compounds read low 1.02 | S. cerevisiae deletion strains, locus YKL190W, strain CNB1, active compounds read low 1.01 | S. cerevisiae deletion strains, locus YKR001C, strain vps1, active compounds read low 1.04 | S. cerevisiae deletion strains, locus YLR039C, strain RIC1, active compounds read low 1.05 | S. cerevisiae deletion strains, locus YLR058C, strain SHM2, active compounds read low 1.02 | S. cerevisiae deletion strains, locus YLR102C, strain apc9, active compounds read low 1.02 | S. cerevisiae deletion strains, locus YLR262C, strain YPT6, active compounds read low 1.01 | S. cerevisiae deletion strains, locus YLR268W, strain sec22, active compounds read low 1.01 | S. cerevisiae deletion strains, locus YLR330W, strain CHS5, active compounds read low 1.01 | S. cerevisiae deletion strains, locus YLR342W, strain FKS1 (second series), active compounds read low 1.08 | S. cerevisiae deletion strains, locus YLR371W, strain rom2, active compounds read low 1.02 | S. cerevisiae deletion strains, locus YLR418C, strain cdc73, active compounds read low 0.995 | S. cerevisiae deletion strains, locus YML016C, strain PPZ1, active compounds read low 1.02 | S. cerevisiae deletion strains, locus YML032C, strain rad52, active compounds read low 1.04 | S. cerevisiae deletion strains, locus YML124C, strain tub3, active compounds read low 1.01 | S. cerevisiae deletion strains, locus YMR078C, strain ctf18, active compounds read low 1.03 | S. cerevisiae deletion strains, locus YMR223W, strain ubp8, active compounds read low 1.03 | S. cerevisiae deletion strains, locus YMR263W, strain SAP30, active compounds read low 1.01 | [5] 1.08 | S. cerevisiae deletion strains, locus YNL067W, strain RPL9B, active compounds read low 1.01 | [6] 0.99 | S. cerevisiae deletion strains, locus YNL153C, strain GIM3, active compounds read low 1.01 | S. cerevisiae deletion strains, locus YNL233W, strain BNI4, active compounds read low 1.02 | S. cerevisiae deletion strains, locus YNL250W, strain rad50, active compounds read low 1.01 | S. cerevisiae deletion strains, locus YNL271C, strain bni1, active compounds read low 1.02 | S. cerevisiae deletion strains, locus YNL298W, strain CLA4, active compounds read low 1.03 | S. cerevisiae deletion strains, locus YNL307C, strain MCK1, active compounds read low 1.03 | [7] 1.01 | S. cerevisiae deletion strains, locus YNR052C, strain pop2, active compounds read low 1.01 | S. cerevisiae deletion strains, locus YOL006C, strain TOP1, active compounds read low 1.07 | S. cerevisiae deletion strains, locus YOL012C, strain htz1 1.46 | S. cerevisiae deletion strains, locus YOL147C, strain pex11, active compounds read low 1.02 | S. cerevisiae deletion strains, locus YOR061W, strain CKA2, active compounds read low 1.01 | S. cerevisiae deletion strains, locus YOR069W, strain VPS5, active compounds read low 1.02 | S. cerevisiae deletion strains, locus YOR136W, strain idh2, active compounds read low 1.01 | S. cerevisiae deletion strains, locus YOR144C, strain elg1, active compounds read low 1.01 | S. cerevisiae deletion strains, locus YOR184W, strain ser1, active compounds read low 1.04 | S. cerevisiae deletion strains, locus YOR316C, strain cot1, active compounds read low 1.02 | [8] 0.982 | [9] 1.01 | S. cerevisiae deletion strains, locus YPR119W, strain clb2, active compounds read low 1.01 | S. cerevisiae deletion strains, locus YPR141C, strain kar3, active compounds read low 1.02 | S. cerevisiae deletion strains, locus YPR163C, strain tif3, active compounds read low 1.02 | S. cerevisiae deletion strains, locus YPR167C, strain met16, active compounds read low 1.02 | S. cerevisiae deletion strains, strain wtn01, active compounds read low 1.01 | S. cerevisiae strains, strain wild type, active compounds read low 1.01

CNCCc1c[nH]c2ccc(O)cc12
inactive: [10] 1.01 | [11] 1.01 | [2] 0.994 | [12] 1.01 | [13] 1.01 | [3] 1.02 | [5] 1 | [6] 1 | [14] 1.01 | [15] 1.02 | [16] 1.01 | [7] 1.02 | [17] 1.01 | [8] 1.01 | [9] 1

CCCCc1ccc(C(=O)O)nc1
inactive: [1] 1.02 | [10] 0.992 | [11] 1 | [12] 1.02 | [13] 1.05 | [3] 1 | [4] 1.07 | [14] 0.988 | [15] 1.01 | [16] 0.979 | [7] 1.02 | [17] 1.05 | [8] 1.03
